Screens (PubChem BioAssay)
E coli Lon inh: inhibits E. coli Lon protease. purified E. coli Lon protease, fluorescence polarization. inhibition, % at 7.94 µM. 360,000 compounds, 0.42% hits; in the data active = inhibition above about 13%, passing the limit was not always enough;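 note: 0% = enzyme with probe and DMSO and 100% = no enzyme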
GLD-1 RNA inh: GLD-1-TGE RNA interaction inhibition (C. elegans); Q17339; purified GLD-1 + fluorescein TGE RNA, fluorescence polarization; 320,000 compounds, 0.44% hits; inhibition, % at 5.96 µM;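 active = percent inhibition above a per-plate cutoff, the plate mean of test compounds plus 3 SD, cut at about 30% in these data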;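 note: 0% = DMSO wells with GLD-1 and probe and 100% = wells lacking GLD-1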
MCL1 BIM primary: disrupts human MCL1 binding to BIM-BH3 peptide | 320,000 compounds, 0.68% hits | inhibition, % at 10.9 µM | Q07820 | GST-MCL1 / FITC-Bim-BH3 fluorescence polarization;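 active = inhibition above the mean inhibition of all tested compounds plus 3 SD, set per campaign, cut at about 40% in these data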;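 note: 0% = DMSO wells and 100% = unlabeled Bim-BH3 peptide control; higher means more loss of mP so more displacement of Bim peptide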
Target sequence (Q07820 whole entry, looked up): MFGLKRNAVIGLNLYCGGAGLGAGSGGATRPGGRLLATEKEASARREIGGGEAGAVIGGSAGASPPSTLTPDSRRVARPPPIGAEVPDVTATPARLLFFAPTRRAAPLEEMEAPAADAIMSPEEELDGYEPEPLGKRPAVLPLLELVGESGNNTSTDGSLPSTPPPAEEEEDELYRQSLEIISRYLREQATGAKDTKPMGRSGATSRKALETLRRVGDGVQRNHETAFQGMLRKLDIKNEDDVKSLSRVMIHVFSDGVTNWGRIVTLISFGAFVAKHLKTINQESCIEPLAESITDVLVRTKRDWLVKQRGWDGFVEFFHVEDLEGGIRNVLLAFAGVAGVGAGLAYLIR
Bcl-xL primary: blocks human Bcl-xL binding to Bim BH3 peptide | Q07817 | GST-Bcl-xL / FITC-Bim BH3 peptide fluorescence polarization | inhibition, % at 10.9 µM | 320,000 compounds, 0.7% hits | AID 2129;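 active = inhibition above the mean of all tested compounds plus 3 SD, cutoff set per campaign, cut at about 30% in these data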;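 note: 0% = DMSO wells and 100% = unlabeled Bim-BH3 peptide competitor; inhibitors lower millipolarization by displacing the labeled peptide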
Target sequence (Q07817 whole entry, looked up): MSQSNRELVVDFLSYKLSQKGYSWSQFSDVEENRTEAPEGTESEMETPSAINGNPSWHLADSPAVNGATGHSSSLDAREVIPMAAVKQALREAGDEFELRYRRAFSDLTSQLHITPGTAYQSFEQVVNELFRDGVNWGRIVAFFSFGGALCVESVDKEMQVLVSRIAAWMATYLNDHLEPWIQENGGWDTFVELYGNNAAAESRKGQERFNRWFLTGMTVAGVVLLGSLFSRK
MEX-5 binding: C. elegans MEX-5 TCR-2 RNA binding activity | Q9XUB2 | MEX-5/FITC-TCR2 RNA binding, fluorescence polarization; stronger effect = lower value | activity score (negative = inhibition of binding), % at 10 µM | 300,000 compounds, 0.38% hits;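 active = inhibition past about -25% in most replicates, and total fluorescence under double the plate's negative control median, limit read from the data; inconclusive = replicates evenly split on the limit, or fluorescence at least double controls; inactive = too little inhibition in most replicates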;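 note: 0% = DMSO and -100% = 5 µM competing unlabeled TCR2 RNA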
Bcl-xL conf: counter-screen for MCL1 inhibitors: confirmation of human Bcl-xL inhibitors. shares compounds with MCL1 BIM primary. GST-Bcl-xL / FITC-Bim BH3 peptide FP binding. inhibition, % at 10.9 µM. 1,700 compounds, 54% hits. AID 2166;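 active = inhibition above a cutoff equal to the mean inhibition of all tested compounds plus 3 SD, cut at about 30% in these data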;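 note: 0% = DMSO wells and 100% = unlabeled Bim BH3 control peptide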
MCL1 inh confirm: confirmation of human MCL1 and BIM-BH3 interaction inhibitors. inhibition, % at 10.9 µM. GST-MCL1 / FITC-Bim-BH3 fluorescence polarization. shares compounds with MCL1 BIM primary. 1,700 compounds, 61% hits;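 active = inhibition above the average of all tested compounds plus 3 SD, cut at about 40% in these data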;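 note: 0% = DMSO wells and 100% = unlabeled Bim-BH3 control peptide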
The depositor's hits bear a star; ? = inconclusive; . = not tested or not shown; + = active, no number. The list is not random: actives were taken first. Their share in the collection is about 1.4%.

SMILES	E coli Lon inh	GLD-1 RNA inh	MCL1 BIM primary	Bcl-xL primary	MEX-5 binding	Bcl-xL conf	MCL1 inh confirm
Cc1ccc(OC(=O)N(C)C[C@@H]2OCc3cnnn3CCCC(=O)N([C@H](C)CO)C[C@H]2C)cc1	-4	.	.	.	.	.	.
Cc1ccc2c(c1)NP(=S)(Oc1ccccc1)N2 (configuration not stated)	5	.	.	.	.	.	.
O=Cc1c(C(=O)O)n(Cc2ccc(Cl)cc2)c2ccccc12	-77	-67	-101	-55	27	.	.
Cc1ccccc1NC(=O)Cc1nc(COC(=O)Cc2ccccc2)cs1	-7	137*	+	152*	.	12	6
CN1CCc2nc(N)c(C#N)c(-c3ccccc3)c2C1	1	46*	69*	61*	-2	12	20
O=[N+]([O-])c1ccc(N2CCOCC2)c2cccnc12	-2	2	3	8	2	.	.
CCN(CC)C(=O)c1ccc2c(c1)C1C(Cl)C(Sc3ccccc3[N+](=O)[O-])CC1C(C(=O)O)N2 (configuration not stated)	4	17	95*	86*	-56*	34*	37
Cc1cc(S(=O)(=O)NCc2ccccc2)ccc1OCC(=O)N1CCN(C)CC1	-5	1	1	-1	1	.	.
CCCCn1c(O)c(C(=O)/C=C/c2c[nH]c3ccccc23)c(=O)[nH]c1=O	-53	28	85*	-7	-10	-35	-52
Cc1ccc(OCC(=O)N2CCCC(N3CCN(c4ccc(F)cc4)CC3)C2)cc1 (configuration not stated)	-8	-1	6	9	-1	.	.
CCOC(=O)c1ccccc1C(=O)OCC	8	43*	74*	63*	0	60*	72*
Cc1ccc(N2C(=O)NC(=O)/C(=C\c3cccn3C(C)(C)C)C2=O)cc1	-14	-12	-21	-7	-4	.	.
N#CC(C#N)=Cc1ccc(-c2ccccc2F)o1	-13	12	100*	62*	.	123*	150*
CCC(C)c1ccc(N2C(=O)NC(=O)/C(=C/c3cccn3CCOc3ccc(C)cc3)C2=O)cc1 (configuration not stated)	-13	-15	113*	80*	-16	42*	53*
Cc1ccccc1N1C(=O)/C(=C/c2ccco2)C(=O)NC1=S	.	6	98*	97*	-2	97*	99*
N#CC(C#N)=Cc1ccc(O)c(O)c1	-9	1	5	6	.	.	.
Cc1ccc2c(c1Cl)NC(C(=O)O)C1CC(Sc3ccccc3[N+](=O)[O-])C(Cl)C21 (configuration not stated)	11	-8	59*	27	-2	-22	-32
CN(C)[C@@H]1C(=O)C(C(N)=O)=C(O)[C@@]2(O)C(=O)C3=C(O)c4c(O)cccc4[C@@](C)(O)C3[C@H](O)C12 (some centres not stated)	71	77*	+	153*	-11	37*	87*
CN(c1ccc(O)cc1)c1ccc([N+](=O)[O-])c2nonc12	-10	.	.	.	.	.	.
N/C(=N\N=C/c1ccc(-c2ccc(O)c(C(=O)O)c2)o1)N[N+](=O)[O-]	4	-5	80*	23	-29*	29	81*
N#C/C(=C\c1ccc(O)cc1)C(=O)O	-6	.	.	.	.	.	.
CCn1ccnc1CN1CCCC(C(=O)c2cc(C)c(OC)c(C)c2)C1 (configuration not stated)	1	-5	5	1	4	.	.
COc1ccc2c(c1)[C@@]13CCC=C[C@H]1[C@@H](C2)NCC3	6	3	2	4	.	.	.
CC(C)(O)[C@H]1O[C@H]2CC[C@@]3(C)[C@@](O)(CC[C@H]4Cc5c([nH]c6ccccc56)[C@@]43C)C2=CC1=O	.	74*	100*	83*	-28*	60*	76*
CCN(CC)c1ccc(/C=C2/C(=O)NC(=O)N(CC3CCCO3)C2=O)cc1 (configuration not stated)	3	30	50*	52*	-4	16	-24
SMILES	E coli Lon inh	GLD-1 RNA inh	MCL1 BIM primary	Bcl-xL primary	MEX-5 binding	Bcl-xL conf	MCL1 inh confirm
CC(=O)OC1C=CC2[C@H]3Cc4ccc(O)c5c4[C@@]2(CCN3C)C1O5 (some centres not stated)	-7	1	.	.	.	.	.
COc1ccc2c(c1)NP(=S)(Oc1ccccc1)N2 (configuration not stated)	7	13	57*	50*	-47*	56*	82*
O=[N+]([O-])c1ccc(NCc2ccccc2)c2nonc12	.	198*	175*	147*	-36*	167*	197*
O=c1[nH]c(CN2CC=C(c3ccccc3)CC2)nc2scc(-c3ccccc3)c12	-42	-15	-18	-8	2	.	.
COC(=O)C1=C(c2ccc(F)cc2F)C[C@@H]2CC[C@H]1N2C(=O)NCCOc1ccccc1	12	13	119*	11	.	6	0
O=[N+]([O-])c1ccc(NCc2ccc(Cl)cc2)c2ccncc12	-5	1	1	6	0	.	.
CN1C(=O)CN=C(c2ccccc2Cl)c2cc(Br)ccc21	-12	-2	-6	-3	1	.	.
O=c1[nH]c(=S)n(-c2ccccc2F)c(O)c1C=Nc1ccc(N2CCOCC2)cc1	-18	-6	-50	-29	-6	.	.
O=c1[nH]c(=S)n(-c2ccc(Br)cc2)c(O)c1C=Nc1ccc(N2CCOCC2)cc1	-48	-19	+	170*	-2	+	+
C=CCn1c(O)c(C(CC)=Nc2ccc(N(C)C)cc2)c(=O)[nH]c1=O	9	22	45*	29	-1	18	10
c1ccc(C2=NP(N3CCOCC3)(N3CCOCC3)=NC(N3CCOCC3)=N2)cc1	.	.	.	.	-1	.	.
COC(=O)C1C(OC(=O)c2ccccc2)CC2CCC1N2C (configuration not stated)	-6	0	-1	-3	1	.	.
Cc1cccc(NC(=O)CN2CCN(C(=O)COc3cccc(Br)c3)CC2)c1C	-3	4	4	3	.	.	.
CN(CCc1nnc(N)s1)[N+](=O)[O-]	-4	-1	5	6	0	.	.
CCCCOC(=O)C1=C(N)OC2=C(C(=O)CCC2)[C@]12C(=O)Nc1ccccc12	-9	-2	-2	-2	-1	.	.
O=C1NC(=O)C(=C/C=C/c2coc3ccc(Br)cc3c2=O)C(=O)N1	.	11	74*	86*	-2	92*	111*
CN1CCc2cc(O)cc3c2[C@H]1Cc1ccc(O)c(O)c1-3	-6	5	48*	28	-85*	54*	54*
CN(C)C1C(=O)C(C(N)=O)=C(O)C2(O)C(=O)C3=C(O)c4c(O)cccc4C(C)(O)C3CC12 (configuration not stated)	7	9	62*	30*	?	14	20
